Source: PubChem
Shown are actives, neighbours in structure and some others; about 2.1% of the full set was active somewhere.
D2 ag-1 – D2 dopamine receptor (human) agonism. P14416. HEK293 T-REx D2 cells, calcium flux agonist mode. activation, % at 2 µM. 340,000 tested, 0.53% active. AID 485358;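 active means activation over 3 SD above normal in the single-dose calcium agonist read, cut at about 30% in these data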
Target sequence (P14416 whole entry, looked up): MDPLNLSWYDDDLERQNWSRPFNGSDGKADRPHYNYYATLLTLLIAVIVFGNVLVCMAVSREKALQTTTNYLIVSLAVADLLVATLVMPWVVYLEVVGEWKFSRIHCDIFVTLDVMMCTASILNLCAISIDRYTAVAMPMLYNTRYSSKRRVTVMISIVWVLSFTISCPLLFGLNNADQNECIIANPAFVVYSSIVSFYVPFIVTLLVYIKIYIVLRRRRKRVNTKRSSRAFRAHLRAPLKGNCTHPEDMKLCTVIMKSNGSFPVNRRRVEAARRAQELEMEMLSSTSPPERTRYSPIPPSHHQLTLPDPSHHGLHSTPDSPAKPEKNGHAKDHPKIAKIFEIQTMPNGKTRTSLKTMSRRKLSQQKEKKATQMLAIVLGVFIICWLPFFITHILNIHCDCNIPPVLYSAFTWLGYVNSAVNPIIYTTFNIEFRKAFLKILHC
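Tetracycline-induced HEK293 T-REx cells with force-coupled D2 receptor, plated overnight at 30 C, loaded with no-wash calcium dye. After a 10 s baseline, compound was pin-added and calcium flux read kinetically for 180 s; calcium rises flagged agonists.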
D2 PAM-1 – positive allosteric modulators of human D2 dopamine receptor; P14416; DiscoveRx D2 beta-arrestin cells, luminescence, 90 min; 100% = 57 uM dopamine signal; potentiation, % (no concentration beside the values); 360,000 tested, 0.23% active; in the data active means potentiation above about 50%; inconclusive means mostly about 30% to 49%
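D2 cells co-treated with compound plus 50 nM dopamine (EC20) for 90 min at 37 deg C to detect potentiation. Beta-arrestin recruitment was read as enzyme-fragment luminescence after 1 h at ambient temperature. Full response was set by 57 uM dopamine.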
D2 PAM-2 – positive allosteric modulators of human D2 dopamine receptor; P14416; HEK293 T-REx D2, calcium flux, EC20 dopamine potentiation; potentiation, % at 10 µM; 340,000 tested, 0.34% active; AID 485347;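 active means potentiation over 3 SD above the plate norm, cut at about 30% in these data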
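Primary screen. Calcium kinetics in induced HEK293 T-REx D2 cells: compound pre-addition 180 s, EC20 dopamine, 180 s more.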
LDHA block – inhibitors of human lactate dehydrogenase A. P00338. purified LDHA, NADH/diaphorase-resazurin fluorescence; hits give low values. activity change, % (values are at about 110 or 230 µM). 480,000 tested, 0.15% active; in the data active means activity change below about -30%; inconclusive means mostly about -25% to -30%
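Human LDH5 (2 nM) was incubated with 0.06 mM NADH and 0.2 mM pyruvate for 5 min at room temperature in Tris pH 7.4. Remaining NADH was coupled through diaphorase/resazurin, and resorufin fluorescence was read at 0 and 20 min.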
D2 ag-2 – activates the human D2 dopamine receptor; DiscoveRx PathHunter D2 beta-arrestin, luminescence, 90 min; 100% = 57 uM dopamine signal; 360,000 tested, 0.084% active; activation, % (test concentration not listed); P14416; in the data active means activation above about 40%; inconclusive means between about 15% and that limit
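Agonist mode: compounds alone added to overnight-plated D2 PathHunter cells for 90 min at 37 C, with 57 uM final dopamine (EC100) defining full response. Beta-arrestin recruitment detected by chemiluminescent reagent, read after 1 h at ambient temperature.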
D2 antag – D2 dopamine receptor (human) antagonism; P14416; HEK293 TREx D2 cells, calcium flux, dopamine EC80; inhibition, % at 10 µM; 340,000 tested, 2% active; in the data active means inhibition above about 30%; inactive means below that, where a call was filed
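Dopamine at EC80 is the agonist stimulus; test compounds precede it by 180 s. Calcium flux read kinetically in a force-coupled, inducible HEK293 T-REx D2 cell line.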
Numbers stand for hits; n = inactive; u = inconclusive; x = no result given.

SMILES | D2 ag-1 | D2 PAM-1 | D2 PAM-2 | LDHA block | D2 ag-2 | D2 antag
CCOC(=O)C1CCN(C(=O)c2sc3nc(-c4ccccc4)cn3c2C)CC1 | n | n | n | n | n | n
Cc1[nH]c(=O)[nH]c(=O)c1S(=O)(=O)N1CCCC(C(=O)NCCc2ccccc2)C1 (stereo not given) | n | n | n | n | n | n
CCS(=O)(=O)N(Cc1ccc(Cl)c(Cl)c1)c1c(C)n(C)n(-c2ccccc2)c1=O | x | x | x | n | x | x
CC(Oc1coc(CN2CCN(C(=O)c3ccco3)CC2)cc1=O)c1ccccc1 (stereo not given) | 31 | n | n | n | n | n
N#Cc1ccc(Oc2ccc(-c3ccc(Oc4ccc(C#N)cc4)cc3)cc2)cc1 | x | x | x | n | x | x
CC(=O)NC(CC(=O)OCC(=O)N1c2ccccc2NC(=O)C1(C)C)c1ccccc1 (stereo not given) | n | n | n | n | n | 52.4
Cc1cc(C)cc(N2C(=O)C3C4C=CC(C4)C3C2=O)c1 (stereo not given) | x | n | 37 | n | n | x
Cc1nnc(SCc2cnc(-c3ccc(C(C)C)cc3)s2)n1C | n | n | n | n | n | 67
O=C(c1ccc2nc(N3CCCCC3)sc2c1)N1CCN(Cc2ccc3c(c2)OCO3)CC1 | 49.0 | n | n | n | n | n
COCCOC(=O)/C(C#N)=C\c1cc(Cl)c(O)c(OC)c1 | x | x | x | n | x | x
COc1ccc(-c2nc(CSCC(=O)N3CCc4ccccc4C3)c(C)o2)cc1OC | n | n | n | n | n | 45
CCOC1(OCC)C(c2ccc(Cl)cc2)C(C#N)(C#N)C1(OCC)OCC (stereo not given) | n | n | n | n | n | 38
Cc1cc(C)c(C#N)c(SCS(=O)Cc2ccc(Cl)cc2)n1 (stereo not given) | n | n | n | n | n | 37
Cn1c(CN2CCCC2)c(C#N)c2ccccc21 | n | n | n | n | n | 82.8
COc1ccccc1-n1c(SCC(=O)N2CCOCC2)nc2cccnc21 | n | n | n | n | n | 60
O=C(O)c1ccc(Nc2ncnc3ccccc23)cc1 | n | n | n | n | n | 32
Cc1ccc(COc2coc(CN3CCN(C(=O)c4ccco4)CC3)cc2=O)cc1 | n | n | n | n | n | n
CC(O)(c1cccc(F)c1)c1nc(-c2cnc3ccccc3c2)cs1 (stereo not given) | x | 65 | x | n | 148 | x
Cc1ccc(-c2nc(SCC(=O)N3CCCc4ccccc43)n3[nH]c(=O)cc3n2)cc1 | x | x | x | n | x | x
O=C(CN1CCCCCC1)Nc1ccc(Oc2ccccc2)cc1 | n | n | n | n | n | n
C=C1CCN([C@@H](C)C(=O)OCc2cccc(C)c2)S(=O)(=O)c2ccccc21 | n | n | n | n | n | 31
O=C(CNC(=O)c1ccc([N+](=O)[O-])cc1)N/N=C\c1ccc(OC(=O)c2ccccc2)cc1 | n | n | n | n | n | 59
CCc1ccccc1OCCCN1CCCC1 | x | n | n | n | n | x
NNC(=O)CN1C(c2ccccc2)=Nc2ccc(Br)cc2C1c1ccccc1 (stereo not given) | n | n | n | n | n | 81
CCN(CC)CCCC(C)NCC1CC2C=CC1C2 (stereo not given) | x | x | x | n | x | x
SMILES | D2 ag-1 | D2 PAM-1 | D2 PAM-2 | LDHA block | D2 ag-2 | D2 antag
Cc1cccc(N2CCN(Cc3ncc(-c4ccc(F)cc4)o3)CC2)c1C | x | x | x | n | x | x
CC(C)Cn1c(N)c(C(=O)CSc2ccc3c(c2)OCCO3)c(=O)n(C)c1=O | n | n | 33 | n | n | n
CCCC(=O)n1nc(NCc2ccc(OCC)cc2)nc1NCc1ccc(OCC)cc1 | x | x | x | n | x | x
CCOC(=O)N1CCC(NC(=O)c2oc3c(F)cccc3c2C)CC1 | n | n | n | n | n | n
CCN1C(=O)CSc2ccc(C(=O)NCCCN3CCOCC3)cc21 | 35 | n | n | n | n | n
COc1cc(CN2CCCC(CO)(Cc3ccccc3F)C2)ccc1O (stereo not given) | n | n | n | n | n | n
COc1c2c(cc3oc(=O)ccc13)OC(C)(C)C=C2 | n | n | n | n | n | 33
O=C(CCN=C1NS(=O)(=O)c2ccccc21)Nc1ccc(Cl)cc1F | n | n | n | n | n | 40
CC(C)c1ccc(Nc2ccc3cc(S(=O)(=O)N4CCCC4)ccc3n2)cc1 | x | x | x | n | x | x
CCOc1cc(N2CCOCC2)c(OCC)cc1NC(=O)CSc1ncccn1 | n | n | n | n | n | n
Cc1ccc(NC(=O)CN2CCC(NC(=O)Cc3ccccc3)CC2)cc1C | x | n | x | n | n | x
COc1cccc(C(=O)Nc2ccc3oc(-c4cccnc4)nc3c2)c1 | x | x | x | n | x | x
Cc1ccc(C(=O)Nc2nnc(-c3ccco3)o2)cc1Br | x | x | x | n | x | x
COc1ccc(C(=O)O/N=C(\N)Cc2ccc(Cl)c(Cl)c2)cc1OC | n | 118 | n | n | u | n
Cc1ccc(NC(=O)COc2coc(CN3CCN(Cc4ccccc4)CC3)cc2=O)cc1 | n | n | n | n | n | n
Cc1ccc(NC(=O)c2cc(-c3ccncc3)nc3ccccc23)c(C)c1 | x | x | x | n | x | x
CCOC(=O)CSc1nnc(CNC(=O)c2cccc(C)c2)n1C | n | n | n | n | u | 35.3
COC(=O)c1ccc(OCC(=O)c2ccc3c(c2)OCCO3)cc1 | x | x | x | n | x | x
CN1CCN(Cc2c(O)ccc3occ(C(=O)c4ccccc4)c23)CC1 | n | n | n | n | n | n
COc1ccc(OC)c(CNC(=O)c2ncoc2-c2cccc(Cl)c2)c1 | x | x | x | n | x | x
O=C(CCc1cc(Cl)no1)N(CCS(=O)(=O)N1CCOCC1)Cc1ccncc1 | x | x | x | n | x | x
COc1ccc(C/C(N)=N/OC(=O)c2cccs2)cc1 | n | n | n | n | n | n
O=C(NC(=S)NC1CCN(Cc2ccccc2)CC1)c1ccc(F)cc1 | n | n | n | n | n | n
O=C(COC(=O)C1C2CC3OC(=O)C1C3C2)Nc1ccccc1 (stereo not given) | n | n | n | n | n | 69
C/C(Cn1nnc([N+](=O)[O-])n1)=N\NC(=O)c1ccc(O)cc1O | n | 59 | n | n | u | n
SMILES | D2 ag-1 | D2 PAM-1 | D2 PAM-2 | LDHA block | D2 ag-2 | D2 antag
COc1ccc(-c2ocnc2C(=O)Nc2c(C)cc(C)cc2C)cc1 | x | x | x | n | x | x
CN1CCN(C2Cc3cc(F)ccc3Sc3ccc(Cl)cc32)CC1 (stereo not given) | x | n | x | n | n | x
COc1ccc(C(=O)COc2nc(C)cc(C)c2C#N)cc1 | n | n | n | n | n | 35
CC(=O)NCC1CCCN(Cc2cn(-c3ccccc3)nc2-c2ccc3c(c2)OCO3)C1 (stereo not given) | n | n | n | n | n | n
Cc1csc(NC(=O)C2CCCN(S(=O)(=O)c3ccc(Br)s3)C2)n1 (stereo not given) | n | n | n | n | n | 38
Cc1ccc(C2CC(=O)Nc3cc4c(cc32)OCO4)cc1Br (stereo not given) | x | x | x | n | x | x
CCCSc1nnc2n(Cc3ccccc3)c(=O)c3c4c(sc3n12)CCC4 | x | x | n | x | x | x
COc1ccc(N2CCN(CCCNC(=O)Cn3c(=O)c4cccn4c4cccnc43)CC2)cc1 | n | n | n | n | n | n
Cc1c(Cl)cccc1NC(=O)COc1ncnc2ccc(Br)cc12 | x | x | x | n | x | x
CC(SCC(=O)NC(C)(C#N)C1CC1)c1ccc(F)cc1 (stereo not given) | x | x | x | n | x | x
Cc1cccc(N2CCN(C(=O)CNC(=O)c3ccccc3)CC2)c1C | n | n | n | n | n | 33
CN1C(=O)C(N=Nc2ccccc2C(=O)O)N(C)C1=S (stereo not given) | n | n | n | n | n | 40
